Assay results taken from PubChem BioAssay AID1159580 (chemical genetic matrix, 2015).
Screen size: about 5,500 compounds; about 2,000 (36%) were called active. Inconclusive results (about 18%) are left out. Cut-off read from the data, not from the text of the source: active = normalized growth mostly below about 0.91 (no sharp cut-off); inconclusive = no clear call, values can overlap the other calls; inactive = mostly above about 0.92. The list shows a part of the results.

Assay: chemical genetic growth profiling, strain panel (AID 1159580);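 note: tested at 20 µM; growth read once vehicle control cultures reached saturation at 30 °C; 1 = growth at the plate median or of vehicle wells; lower values mean less growth of the strain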
Conditions: S. cerevisiae deletion strains, growth OD

Measured: normalized growth

CC(=O)O[C@]1(C(C)=O)CCC2C3C=C(Cl)C4=CC(=O)[C@@H]5C[C@@H]5[C@]4(C)C3CC[C@@]21C (some centres undefined)
inactive: locus YAL021C, strain ccr4, stronger effect = lower value 1.06 | locus YAL026C, strain drs2, stronger effect = lower value 1.02 | locus YAL030W, strain snc1, stronger effect = lower value 1.01 | locus YBL061C, strain skt5, stronger effect = lower value 1.01 | locus YBR009C, strain hhf1, stronger effect = lower value 0.973 | locus YBR023C, strain chs3, stronger effect = lower value 1 | locus YBR171W, strain sec66, stronger effect = lower value 1.02 | locus YBR231C, strain swc5, stronger effect = lower value 1.03 | locus YBR279W, strain paf1, stronger effect = lower value 0.997 | locus YCL011C, strain gbp2, stronger effect = lower value 0.99 | locus YCL016C, strain dcc1, stronger effect = lower value 0.992 | locus YCL061C, strain MRC1, stronger effect = lower value 1.02 | locus YCL069W, strain vba3, stronger effect = lower value 1.01 | locus YCR088W, strain abp1, stronger effect = lower value 1.01 | locus YDL005C, strain med2, stronger effect = lower value 1 | locus YDL040C, strain nat1, stronger effect = lower value 1.01 | locus YDR001C, strain nth1, stronger effect = lower value 1.01 | locus YDR069C, strain doa4, stronger effect = lower value 1.04 | locus YDR137W, strain rgp1, stronger effect = lower value 0.968 | locus YDR159W, strain sac3, stronger effect = lower value 0.946 | locus YDR195W, strain ref2 1.05 | locus YDR297W, strain sur2, stronger effect = lower value 1.02 | locus YDR334W, strain swr1, stronger effect = lower value 1 | locus YDR335W, strain msn5, stronger effect = lower value 1.01 | locus YDR392W, strain spt3, stronger effect = lower value 0.861 | locus YEL003W, strain gim4, stronger effect = lower value 1.02 | locus YEL037C, strain rad23, stronger effect = lower value 1.02 | locus YEL061C, strain CIN8 (second series), stronger effect = lower value 1.01 | locus YER015W, strain faa2, stronger effect = lower value 1 | locus YER016W, strain bim1, stronger effect = lower value 1.01 | locus YER111C, strain swi4, stronger effect = lower value 1.02 | locus YER155C, strain BEM2 (second series), stronger effect = lower value 1.05 | locus YFR010W, strain ubp6, stronger effect = lower value 1.03 | locus YGL167C, strain pmr1, stronger effect = lower value 1.03 | locus YGL173C, strain kem1, stronger effect = lower value 1.02 | locus YGL227W, strain vid30, stronger effect = lower value 0.997 | locus YGL240W, strain doc1, stronger effect = lower value 1.02 | locus YGL253W, strain hxk2, stronger effect = lower value 0.973 | locus YHR013C, strain ard1, stronger effect = lower value 1.03 | locus YHR027C, strain rpn1, stronger effect = lower value 1.01 | locus YHR030C, strain SLT2, stronger effect = lower value 1.03 | locus YHR079C, strain IRE1, stronger effect = lower value 1.02 | locus YHR142W, strain chs7, stronger effect = lower value 0.988 | locus YJL092W, strain hpr5, stronger effect = lower value 1.02 | locus YJL095W, strain BCK1 (second series), stronger effect = lower value 1.02 | locus YJL095W, strain BCK1, stronger effect = lower value 1.02 | locus YJL115W, strain asf1, stronger effect = lower value 1.01 | locus YJL129C, strain trk1, stronger effect = lower value 1.01 | locus YJL154C, strain vps35, stronger effect = lower value 1.01 | locus YJL164C, strain tpk1, stronger effect = lower value 0.992 | locus YJL166W, strain qcr8, stronger effect = lower value 1.02 | locus YJR066W, strain TOR1, stronger effect = lower value 0.997 | locus YKL160W, strain elf1, stronger effect = lower value 1.01 | locus YKR026C, strain gcn3, stronger effect = lower value 1.01 | locus YKR091W, strain srl3, stronger effect = lower value 1.01 | locus YLL001W, strain dnm1, stronger effect = lower value 1.02 | locus YLL026W, stronger effect = lower value 1.01 | locus YLL041C, strain sdh2, stronger effect = lower value 1.01 | locus YLR027C, strain aat2, stronger effect = lower value 1.02 | locus YLR113W, strain HOG1, stronger effect = lower value 1.03 | locus YLR221C, strain rsa3, stronger effect = lower value 0.982 | locus YLR258W, strain gsy2, stronger effect = lower value 1.01 | locus YLR262C, strain YPT6 (second series), stronger effect = lower value 0.977 | locus YLR320W, strain mms22, stronger effect = lower value 0.979 | locus YLR342W, strain FKS1, stronger effect = lower value 1.01 | locus YLR357W, strain rsc2, stronger effect = lower value 0.999 | locus YLR370C, strain arc18, stronger effect = lower value 1.02 | locus YLR384C, strain iki3, stronger effect = lower value 1.01 | locus YML120C, strain ndi1, stronger effect = lower value 1.02 | locus YMR058W, strain fet3, stronger effect = lower value 1.02 | locus YMR125W, strain sto1, stronger effect = lower value 1.02 | locus YMR129W, stronger effect = lower value 1.01 | locus YMR205C, strain PFK2, stronger effect = lower value 0.991 | locus YMR231W, strain pep5, stronger effect = lower value 1.01 | locus YNL071W, strain lat1, stronger effect = lower value 0.963 | locus YNL183C, strain NPR1, stronger effect = lower value 0.986 | locus YNL209W, strain ssb2, stronger effect = lower value 0.999 | locus YNL248C, strain rpa49, stronger effect = lower value 1.01 | locus YNL322C, strain KRE1 (second series), stronger effect = lower value 1.01 | locus YNR049C, strain mso1, stronger effect = lower value 1 | locus YOR001W, strain rrp6, stronger effect = lower value 1.03 | locus YOR070C, strain gyp1, stronger effect = lower value 1 | locus YOR080W, strain dia2, stronger effect = lower value 1.02 | locus YOR083W, strain WHI5, stronger effect = lower value 0.983 | locus YOR106W, strain vam3, stronger effect = lower value 1.01 | locus YOR231W, strain MKK1, stronger effect = lower value 1.02 | locus YOR265W, strain rbl2, stronger effect = lower value 1.02 | locus YOR270C, strain vph1, stronger effect = lower value 0.954 | locus YOR290C, strain snf2, stronger effect = lower value 0.995 | locus YPL051W, strain arl3, stronger effect = lower value 1.01 | locus YPL078C, strain atp4, stronger effect = lower value 1.01 | locus YPL106C, strain sse1, stronger effect = lower value 1.04 | locus YPL240C, strain hsp82, stronger effect = lower value 1.02 | locus YPL256C, strain CLN2, stronger effect = lower value 1.03
